Results as given in PubChem BioAssay (EPA / NIEHS).
Results filed as inconclusive are left out. The source made the active and inactive calls. The calls were made as follows, unless noted: active = hit-call score of the fitted dose curve at least 0.9, where 1 is the maximum; inactive = score below 0.9.

Experiments:
[1] = target: Paired box protein Pax-6 (Homo sapiens) (UniProt P26367); assay: ATG_Pax6_CIS: Attagene CIS-FACTORIAL HepG2 Assay for human Paired Box 6 (PAX6) (AID 2282956); details: HepG2 CIS-FACTORIAL PAX6 reporter transcription, RNA readout; actives raise or lower the signal
Outline: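 After twenty-four hours of chemical exposure, transfected HepG2 cells are harvested for RNA. Cis-promoter reporter transcripts are amplified, fluorescently labelled and sized by capillary electrophoresis, with gain and loss of signal scored against DMSO.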

[2] = ATG_PXRE_CIS: Attagene CIS-FACTORIAL HepG2 Assay for human Pregnane X Receptor Element (PXRE) (AID 2282957); details: HepG2 Attagene CIS-FACTORIAL PXRE reporter, mRNA; actives raise or lower the signal
Outline: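 HepG2 cells transiently transfected with cis-regulated multiple reporter transcription units; endogenous factor activity measured as reporter mRNA 24 h after dosing. RT-PCR, fluorescent primer extension, HpaI digestion, capillary electrophoresis; bidirectional fit versus DMSO baseline.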

[3] = ATG_PPRE_CIS: Attagene CIS-FACTORIAL HepG2 Assay for human Peroxisome Proliferator-activated Response Element (PPRE) (AID 2282958); details: HepG2 PPRE cis-element reporter, Attagene transcription factor profiling; actives raise or lower the signal
Outline: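 HepG2, transient MRTU transfection (cis promoter elements, endogenous TFs). 24 h dosing. RNA → oligo(dT) RT → PCR → 6-FAM primer extension → HpaI digest → CE. Bidirectional fit vs DMSO.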

[4] = ATG_RORE_CIS: Attagene CIS-FACTORIAL HepG2 Assay for human RAR-related Orphan Receptor Element (RORE) (AID 2282959); details: HepG2 Attagene cis-factorial RORE reporter, mRNA; actives raise or lower the signal
Outline: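 Transient MRTU transfection of human HepG2 liver cells (FuGene 6); 24 h compound exposure; TriZol RNA, oligo(dT) RT, PCR, FAM labeling, HpaI cut, CE fragment analysis. DMSO = negative control/baseline.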

[5] = ATG_Sox_CIS: Attagene CIS-FACTORIAL HepG2 Assay for human SRY-box transcription factor (SOX) (AID 2282960); details: HepG2 Attagene cis-factorial SOX reporter, mRNA; actives raise or lower the signal
Outline: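 Endogenous factor activity in human liver HepG2 cells carrying transfected cis-regulated reporter units. RNA taken 24 h post-dose, reverse-transcribed, PCR-amplified and sized by capillary electrophoresis. Gain or loss of signal fitted relative to DMSO.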

[6] = target: Transcription factor Sp1 (Homo sapiens) (UniProt P08047); assay: ATG_Sp1_CIS: Attagene CIS-FACTORIAL HepG2 Assay for human Specificity Protein 1 (Sp1) (AID 2282961); details: HepG2 Sp1 cis-reporter transcription, actives raise or lower the signal
Outline: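 Transient MRTU-transfected HepG2, 24 h compound exposure. Total RNA → oligo(dT) RT → PCR of reporter → 6-FAM primer extension → HpaI digest → CE. Endpoint fitted both directions vs DMSO.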

[7] = target: Signal transducer and activator of transcription 3 (Homo sapiens) (UniProt P40763); assay: ATG_STAT3_CIS: Attagene CIS-FACTORIAL HepG2 Assay for human Signal Transducer and Activator of Transcription 3 (STAT3) (AID 2282963); details: HepG2, Attagene cis-factorial STAT3 reporter transcription; actives raise or lower the signal
Outline: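 HepG2 cells transiently transfected with multiple cis-element-driven reporter units report endogenous transcription factor activity. After 24 h compound exposure, reporter mRNA is measured by RT-PCR, 6-FAM labelling, HpaI digestion and capillary electrophoresis. Fitted bidirectionally versus DMSO.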

[8] = ATG_TA_CIS: Attagene CIS-FACTORIAL HepG2 Assay for human TA Basal Promoter (AID 2282964); details: HepG2 Attagene CIS-factorial TA basal promoter reporter; actives raise or lower the signal
Outline: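 Multiplexed mRNA reporter assay, HepG2, 24 h. Reporter cDNA amplified, 6-FAM primer-extended, HpaI-cut, CE-sized; DMSO = negative control and baseline.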

[9] = ATG_TCF_b_cat_CIS: Attagene CIS-FACTORIAL HepG2 Assay for human T-Cell-Factor with beta-catenin (TCF/b-cat) (AID 2282965); details: HepG2 TCF/beta-catenin cis-reporter transcription, actives raise or lower the signal
Outline: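 Cells of the HepG2 line carry transiently transfected reporter units whose promoters respond to endogenous factors. Twenty-four hours post-dosing, reporter mRNA induction is measured by fluorescent RT-PCR and capillary electrophoresis, with DMSO as baseline.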

[10] = ATG_TAL_CIS: Attagene CIS-FACTORIAL HepG2 Assay for human TAL Basal Promoter (AID 2282966); details: HepG2 Attagene cis-factorial TAL promoter reporter; actives raise or lower the signal;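 also: background control endpoint measuring basal TAL promoter reporter mRNA not a specific factor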
Outline: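 HepG2 cells were transiently transfected with promoter-driven multiplexed reporter units and dosed for 24 h. Reporter mRNA was measured by RT-PCR with capillary electrophoresis fluorescence; bidirectional fits used DMSO as baseline, serving as a background control.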

[11] = ATG_TGFb_CIS: Attagene CIS-FACTORIAL HepG2 Assay for human Transforming Growth Factor (TGF) (AID 2282967); details: HepG2 Attagene CIS TGFb reporter, mRNA transcription; actives raise or lower the signal
Outline: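 Transcript-level reporter readout: HepG2 transfectants, 24 h exposure, RNA to cDNA, reporter-specific PCR, fluorescent primer extension, capillary sizing against ROX standards. Gain- or loss-of-signal relative to DMSO.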

[12] = target: X-box-binding protein 1 (Homo sapiens) (UniProt P17861); assay: ATG_Xbp1_CIS: Attagene CIS-FACTORIAL HepG2 Assay for human X-box Binding Protein 1 (XBP1) (AID 2282972); details: HepG2 XBP1 cis-element reporter, Attagene multiplex; actives raise or lower the signal
Outline: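 After a 24-hour chemical exposure of HepG2 cells carrying cis-regulated reporters, reporter mRNA levels are assessed. Quantification uses RT-PCR, 6-FAM labelling and capillary electrophoresis. Gain- or loss-of-signal is fitted against DMSO.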

[13] = ATG_M_19_TRANS: Attagene TRANS-FACTORIAL HepG2 Assay for M19 Transcription Factor (Internal Marker) (AID 2282974; active = hit-call score of the fitted dose curve at least 0.9, where 1 is the maximum); details: HepG2 Attagene TRANS-FACTORIAL M19 internal marker reporter
Outline: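 Fluorescence of 6-FAM-labelled reporter cDNA fragments, separated by capillary electrophoresis, served as the readout. These derived from HepG2 cells carrying transfected GAL4-UAS reporter units after 24 h dosing, with DMSO as negative control.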

[14] = target: Estrogen-related receptor gamma (Homo sapiens) (UniProt P62508); assay: ATG_ERRg_TRANS: Attagene TRANS-FACTORIAL HepG2 Assay for human Estrogen-Related Receptor gamma (ERRg) (AID 2282977; active = hit-call score of the fitted dose curve at least 0.9, where 1 is the maximum;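 also: hits increase reporter signal over DMSO so potencies reflect activators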); details: HepG2 Attagene TRANS reporter, ERRg transactivation
Outline: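 HepG2 cells transiently transfected with multiplexed GAL4-UAS reporter units driven by chimeric NR-Gal4 proteins; 24 h exposure. Reporter mRNA quantified by RT-PCR, fluorescent labelling, HpaI digestion and capillary electrophoresis; gain of signal vs DMSO.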

[15] = target: Glucocorticoid receptor (Homo sapiens) (UniProt P04150); assay: ATG_GR_TRANS: Attagene TRANS-FACTORIAL HepG2 Assay for human Glucocorticoid Receptor (GR) (AID 2282978; active = hit-call score of the fitted dose curve at least 0.9, where 1 is the maximum;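 also: activators score as hits since higher reporter transcript over DMSO is fitted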); details: HepG2 Attagene TRANS GR reporter, mRNA transcription
Outline: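 Fluorescent capillary-electrophoresis quantitation of reporter mRNA is the readout, taken 24 h after dosing human HepG2 cells carrying transiently transfected GAL4-UAS reporter units activated by chimeric NR-GAL4 fusions; activity scored as induction over DMSO.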

[16] = ATG_VDRE_CIS: Attagene CIS-FACTORIAL HepG2 Assay for human Vitamin D Receptor Element (VDRE) (AID 2282968); details: HepG2 VDRE cis-reporter transcription, actives raise or lower the signal
Outline: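 Transiently transfected HepG2 cells carrying cis-regulated reporter transcription units were exposed for 24 h. Reporter mRNA was measured by RT-PCR with fluorescent labelling and capillary electrophoresis, and fitted in both directions against DMSO.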

[17] = target: Estrogen receptor (Homo sapiens) (UniProt P03372); assay: ATG_ERa_TRANS: Attagene TRANS-FACTORIAL HepG2 Assay for human Estrogen Receptor alpha (ERa) (AID 2282970; active = hit-call score of the fitted dose curve at least 0.9, where 1 is the maximum); details: HepG2 Attagene TRANS ERa GAL4 reporter, mRNA
Outline: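 HepG2 cells transiently transfected with multiplexed GAL4-UAS reporter units; ERa activity read via exogenous chimeric NR-Gal4 protein. After 24 hour compound exposure, reporter mRNA measured by RT-PCR with 6-FAM labelling and capillary electrophoresis; gain-of-signal fitted relative to DMSO.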

[18] = ATG_GAL4_TRANS: Attagene TRANS-FACTORIAL HepG2 Assay for GAL4 (Internal Marker) (AID 2282976; active = hit-call score of the fitted dose curve at least 0.9, where 1 is the maximum); details: HepG2 Attagene TRANS GAL4 internal marker reporter
Outline: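 HepG2 cells transiently transfected with multiplexed GAL4-UAS reporter constructs were dosed for 24 h. Reporter mRNA was measured by RT-PCR, 6-FAM primer extension, HpaI digestion and capillary electrophoresis, and gain of signal was fitted relative to DMSO.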

[19] = ATG_SREBP_CIS: Attagene CIS-FACTORIAL HepG2 Assay for human Sterol Regulatory Element Binding (SREBP) (AID 2282962); details: HepG2 Attagene cis-factorial SREBP reporter, mRNA; actives raise or lower the signal
Outline: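 Twenty-four hours after chemical dosing of transfected HepG2 cultures, reporter RNA was converted to cDNA, amplified, end-labelled with 6-FAM and resolved by capillary electrophoresis. Responses were fitted relative to DMSO.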

[20] = target: Steroid hormone receptor ERR1 (Homo sapiens) (UniProt P11474); assay: ATG_ERRa_TRANS: Attagene TRANS-FACTORIAL HepG2 Assay for human Estrogen-Related Receptor alpha (ERRa) (AID 2282971; active = hit-call score of the fitted dose curve at least 0.9, where 1 is the maximum); details: HepG2 Attagene TRANS reporter, ERRa transactivation
Outline: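 HepG2 cells transiently transfected with multiplexed GAL4-UAS reporter units reading chimeric ERRa-Gal4 activity; 24 h compound exposure. Reporter mRNA measured by RT-PCR, 6-FAM labelling, HpaI digest and capillary electrophoresis; gain of signal fitted versus DMSO baseline.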

Measured: AC50

Chain of X-box-binding protein 1 (Homo sapiens) (P17861 whole entry, looked up): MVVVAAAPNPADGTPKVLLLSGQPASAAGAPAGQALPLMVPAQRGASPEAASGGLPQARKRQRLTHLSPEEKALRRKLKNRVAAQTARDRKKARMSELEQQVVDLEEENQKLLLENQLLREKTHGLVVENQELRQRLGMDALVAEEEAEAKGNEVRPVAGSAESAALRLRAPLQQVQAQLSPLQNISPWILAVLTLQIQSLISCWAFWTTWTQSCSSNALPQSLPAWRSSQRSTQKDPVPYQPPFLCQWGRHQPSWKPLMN
Chain of Transcription factor Sp1 (Homo sapiens) (P08047 whole entry, looked up): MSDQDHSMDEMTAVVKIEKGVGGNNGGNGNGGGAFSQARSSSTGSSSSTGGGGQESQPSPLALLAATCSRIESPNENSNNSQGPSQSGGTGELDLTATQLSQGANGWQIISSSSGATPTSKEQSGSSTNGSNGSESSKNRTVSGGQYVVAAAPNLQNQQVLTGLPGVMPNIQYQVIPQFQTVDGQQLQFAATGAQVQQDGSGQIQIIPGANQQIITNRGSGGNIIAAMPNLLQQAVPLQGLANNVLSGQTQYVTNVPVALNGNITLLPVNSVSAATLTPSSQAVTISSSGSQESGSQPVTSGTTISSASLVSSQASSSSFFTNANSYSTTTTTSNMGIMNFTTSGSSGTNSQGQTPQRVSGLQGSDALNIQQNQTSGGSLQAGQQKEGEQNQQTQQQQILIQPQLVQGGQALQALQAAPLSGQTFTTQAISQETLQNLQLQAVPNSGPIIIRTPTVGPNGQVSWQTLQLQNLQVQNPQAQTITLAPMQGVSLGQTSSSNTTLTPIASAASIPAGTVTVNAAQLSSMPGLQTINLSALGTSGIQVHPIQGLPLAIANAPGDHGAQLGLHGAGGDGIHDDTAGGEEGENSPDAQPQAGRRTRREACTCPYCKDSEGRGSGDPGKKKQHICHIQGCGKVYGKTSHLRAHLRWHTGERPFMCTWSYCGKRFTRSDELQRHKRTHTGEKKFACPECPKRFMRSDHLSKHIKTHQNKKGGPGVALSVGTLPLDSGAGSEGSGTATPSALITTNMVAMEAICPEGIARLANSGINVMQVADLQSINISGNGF
Chain of Estrogen receptor (Homo sapiens) (P03372 whole entry, looked up, the tested form may be a part): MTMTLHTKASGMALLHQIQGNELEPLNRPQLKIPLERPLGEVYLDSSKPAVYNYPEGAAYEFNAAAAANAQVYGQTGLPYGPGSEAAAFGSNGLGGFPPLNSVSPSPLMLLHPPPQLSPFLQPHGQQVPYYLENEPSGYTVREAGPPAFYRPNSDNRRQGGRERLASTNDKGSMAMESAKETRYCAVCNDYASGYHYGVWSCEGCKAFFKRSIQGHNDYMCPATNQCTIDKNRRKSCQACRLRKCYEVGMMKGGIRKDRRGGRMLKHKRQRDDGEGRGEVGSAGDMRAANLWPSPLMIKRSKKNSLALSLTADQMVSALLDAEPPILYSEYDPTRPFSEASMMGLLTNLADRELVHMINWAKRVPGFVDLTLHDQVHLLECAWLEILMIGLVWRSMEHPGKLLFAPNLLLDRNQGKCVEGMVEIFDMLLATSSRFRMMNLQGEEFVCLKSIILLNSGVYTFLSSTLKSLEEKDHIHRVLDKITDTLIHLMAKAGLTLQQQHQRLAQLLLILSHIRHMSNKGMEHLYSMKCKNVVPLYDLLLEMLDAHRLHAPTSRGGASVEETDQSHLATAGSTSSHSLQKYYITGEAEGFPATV
Chain of Signal transducer and activator of transcription 3 (Homo sapiens) (P40763 whole entry, looked up): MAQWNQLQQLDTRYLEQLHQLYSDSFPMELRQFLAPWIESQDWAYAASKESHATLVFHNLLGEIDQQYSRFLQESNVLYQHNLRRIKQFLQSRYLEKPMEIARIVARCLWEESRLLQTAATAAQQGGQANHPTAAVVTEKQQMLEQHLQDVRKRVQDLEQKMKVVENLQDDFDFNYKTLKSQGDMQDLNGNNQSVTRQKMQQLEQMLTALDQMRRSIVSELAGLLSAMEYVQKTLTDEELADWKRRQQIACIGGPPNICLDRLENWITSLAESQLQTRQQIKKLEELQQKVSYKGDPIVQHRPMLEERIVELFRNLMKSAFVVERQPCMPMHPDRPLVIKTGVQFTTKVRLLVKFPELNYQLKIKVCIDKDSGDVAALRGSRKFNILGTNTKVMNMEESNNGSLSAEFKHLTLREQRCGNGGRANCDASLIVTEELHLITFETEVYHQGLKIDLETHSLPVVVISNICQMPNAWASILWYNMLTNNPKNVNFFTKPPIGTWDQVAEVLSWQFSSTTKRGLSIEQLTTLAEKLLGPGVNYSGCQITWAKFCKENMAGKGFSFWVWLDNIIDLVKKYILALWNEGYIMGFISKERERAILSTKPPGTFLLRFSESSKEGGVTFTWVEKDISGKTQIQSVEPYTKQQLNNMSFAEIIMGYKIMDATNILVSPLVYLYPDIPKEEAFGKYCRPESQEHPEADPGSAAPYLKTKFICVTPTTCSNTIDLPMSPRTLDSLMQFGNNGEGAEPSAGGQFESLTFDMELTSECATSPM
Chain of Glucocorticoid receptor (Homo sapiens) (P04150 whole entry, looked up, the tested form may be a part): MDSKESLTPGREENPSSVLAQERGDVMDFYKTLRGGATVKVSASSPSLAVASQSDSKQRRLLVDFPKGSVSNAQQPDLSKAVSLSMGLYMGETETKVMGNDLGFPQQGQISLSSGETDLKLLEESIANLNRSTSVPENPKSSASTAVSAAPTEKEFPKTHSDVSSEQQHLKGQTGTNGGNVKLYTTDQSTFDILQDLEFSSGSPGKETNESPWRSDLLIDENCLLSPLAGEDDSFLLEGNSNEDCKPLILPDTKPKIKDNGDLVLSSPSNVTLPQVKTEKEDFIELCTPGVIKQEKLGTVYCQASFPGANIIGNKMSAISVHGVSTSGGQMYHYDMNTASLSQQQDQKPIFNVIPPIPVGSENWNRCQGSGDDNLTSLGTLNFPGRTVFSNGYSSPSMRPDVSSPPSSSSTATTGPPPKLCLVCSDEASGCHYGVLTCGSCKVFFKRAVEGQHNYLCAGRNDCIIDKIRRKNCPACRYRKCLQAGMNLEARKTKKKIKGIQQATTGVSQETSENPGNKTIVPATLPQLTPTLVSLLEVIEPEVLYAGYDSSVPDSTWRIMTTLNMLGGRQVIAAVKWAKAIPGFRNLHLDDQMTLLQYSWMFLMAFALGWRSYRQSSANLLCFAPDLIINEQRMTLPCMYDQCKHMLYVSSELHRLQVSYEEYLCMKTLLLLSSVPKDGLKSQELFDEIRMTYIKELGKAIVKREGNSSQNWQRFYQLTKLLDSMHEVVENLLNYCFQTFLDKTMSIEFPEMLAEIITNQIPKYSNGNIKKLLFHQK
Chain of Paired box protein Pax-6 (Homo sapiens) (P26367 whole entry, looked up): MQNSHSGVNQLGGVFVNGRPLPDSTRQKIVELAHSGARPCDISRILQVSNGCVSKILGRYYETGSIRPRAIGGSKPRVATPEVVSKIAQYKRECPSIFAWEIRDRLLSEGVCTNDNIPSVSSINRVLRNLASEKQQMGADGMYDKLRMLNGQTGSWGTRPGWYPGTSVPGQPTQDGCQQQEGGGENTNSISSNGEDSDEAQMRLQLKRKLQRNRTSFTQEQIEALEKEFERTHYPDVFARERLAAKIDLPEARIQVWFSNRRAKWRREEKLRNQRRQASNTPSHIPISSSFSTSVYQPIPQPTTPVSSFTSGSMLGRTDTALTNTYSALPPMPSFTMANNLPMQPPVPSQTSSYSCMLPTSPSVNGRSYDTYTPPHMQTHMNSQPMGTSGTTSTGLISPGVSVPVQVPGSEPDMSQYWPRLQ
Chain of Steroid hormone receptor ERR1 (Homo sapiens) (P11474 whole entry, looked up, the tested form may be a part): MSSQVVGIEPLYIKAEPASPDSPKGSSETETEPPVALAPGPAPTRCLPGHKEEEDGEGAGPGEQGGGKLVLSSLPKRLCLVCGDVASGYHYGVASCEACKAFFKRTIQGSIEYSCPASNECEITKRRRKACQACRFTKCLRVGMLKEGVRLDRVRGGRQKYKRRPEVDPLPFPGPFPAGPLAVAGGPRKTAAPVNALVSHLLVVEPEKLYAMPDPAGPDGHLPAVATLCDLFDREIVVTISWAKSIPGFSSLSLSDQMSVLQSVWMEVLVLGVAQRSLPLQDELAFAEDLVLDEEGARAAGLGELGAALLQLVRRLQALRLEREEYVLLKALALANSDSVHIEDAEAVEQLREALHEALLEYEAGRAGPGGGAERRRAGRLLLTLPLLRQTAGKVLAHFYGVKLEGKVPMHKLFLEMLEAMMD
Chain of Estrogen-related receptor gamma (Homo sapiens) (P62508 whole entry, looked up, the tested form may be a part): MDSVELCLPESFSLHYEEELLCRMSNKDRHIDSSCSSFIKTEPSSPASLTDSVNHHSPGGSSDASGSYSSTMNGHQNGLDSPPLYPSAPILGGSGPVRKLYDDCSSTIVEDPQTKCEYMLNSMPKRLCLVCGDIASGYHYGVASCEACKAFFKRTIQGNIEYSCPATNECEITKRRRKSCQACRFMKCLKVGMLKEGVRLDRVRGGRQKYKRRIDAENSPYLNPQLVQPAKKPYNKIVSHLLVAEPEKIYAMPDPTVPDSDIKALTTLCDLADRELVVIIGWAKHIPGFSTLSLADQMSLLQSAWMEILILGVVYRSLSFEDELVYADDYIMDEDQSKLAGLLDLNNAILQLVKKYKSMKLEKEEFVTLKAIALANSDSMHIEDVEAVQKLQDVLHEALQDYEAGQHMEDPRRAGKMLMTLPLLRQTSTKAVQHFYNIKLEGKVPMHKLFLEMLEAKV

Cc1ccc2ncccc2c1
not listed: [16] | [17] | [18] | [19] | [20]
inactive: all other assays above

Cc1cccc([N+](=O)[O-])c1C
active: [2] 27.1 µM | [17] 44.3 µM
not listed: [4] | [13] | [14] | [15] | [19] | [20]
inactive: all other assays above

O=C(N[C@@H](Cc1ccccc1)[C@@H](O)C(=O)N1C[C@@H](O)[C@@H](O)C1)c1cc2cc(Cl)ccc2[nH]1
active: [8] 128 µM | [12] 151 µM
not listed: [13] | [14] | [20]
inactive: all other assays above

CC(CO)OC(C)CO (stereo not drawn) (tested in a mixture with another compound)
not listed: [13] | [14] | [15] | [18] | [20]
inactive: all other assays above

O=C(O)Cc1ccccc1Nc1c(Cl)cccc1Cl
active: [2] 25.8 µM | [9] 40.6 µM | [16] 16.2 µM
not listed: [14] | [15] | [20]
inactive: all other assays above

CCOC(=O)C(C)(C)Oc1ccc(Cl)cc1
not listed: [3] | [14] | [15]
inactive: all other assays above

FC(F)(F)C(F)(F)C(F)(F)C(F)(F)C(F)(F)C(F)(F)CCI
not listed: [13] | [14] | [15] | [18] | [19] | [20]
inactive: all other assays above

COCCOC[C@H](CC1(C(=O)NC2CCC(C(=O)O)CC2)CCCC1)C(=O)Oc1ccc2c(c1)CCC2 (stereo partly drawn)
active: [2] 20.2 µM | [16] 48.5 µM
not listed: [13]
inactive: all other assays above
